Source: PubChem (several laboratories)
Hits are enriched below; roughly 2.7% of the tested compounds scored in any of these assays.
PfGluPho inh: PfG6PD enzyme inhibitors, primary screen, biochemical, fluorescence intensity, uHTS | glucose-6-phosphate dehydrogenase-6-phosphogluconolactonase (Plasmodium falciparum 3D7) | inhibition, % at 20 µM | 0.78% of 350,000 active | PfGluPho enzyme, NADPH resazurin-diaphorase fluorescence;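 active = inhibition reaching at least a set limit at 20 µM in the primary screen, cut at about 59% in these data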;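 note: 0% = DMSO wells with substrate and 100% = DMSO wells lacking glucose-6-phosphate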
Neddylation inh: inhibitors of cullin neddylation, primary screen, biochemical, TR-FRET, uHTS, NAE and Ubc12; NEDD8-conjugating enzyme Ubc12 (Homo sapiens) + NEDD8-activating enzyme E1 regulatory …; calls only at 25 µM; 0.58% of 360,000 active; in the data active = inhibition above about 36%
KLK7 zymogen act: proKLK7 zymogen activators, primary screen, biochemical, fluorescence intensity. Kallikrein-7 (Homo sapiens), P49862. activation, % at 7 µM. 0.9% of 370,000 active. purified proKLK7, EDANS-DABCYL substrate fluorescence; 100% is mature enzyme control, 0% vehicle;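 active = activation above the mean of all tested compounds plus 3 SD, computed per campaign excluding outliers beyond control limits, cut at about 13% in these data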
FAS TE block: FAS thioesterase domain inhibitors, primary screen, biochemical, fluorescence intensity, uHTS | Fatty acid synthase (Homo sapiens), P49327 | recombinant FAS-TE, OMFH fluorogenic substrate, fluorescence endpoint | inhibition, % at 15 µM | 0.67% of 360,000 active;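 active = compounds whose normalised, plate-corrected inhibition of enzyme fluorescence in the single-dose primary screen is 50% or more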;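 note: 0% = DMSO with enzyme and 100% = substrate without enzyme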
PfGluPho conf: PfG6PD inhibitors, hit retest, confirmation, biochemical, fluorescence intensity, single concentration | shares compounds with PfGluPho inh | recombinant PfGluPho, NADPH-diaphorase-resazurin fluorescence | inhibition, % at 20 µM | 34% of 2,400 active | AID 504753, 2011;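 active = inhibition of at least 50% at 20 µM in any single replicate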;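 note: 0% = DMSO with substrate and 100% = DMSO lacking glucose-6-phosphate substrate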
Diaphorase 10uM: diaphorase inhibitors and chemical oxidizers, confirmation, counter-screen for P. falciparum G6PD inhibitor project, biochemical, fluorescence intensity, 10 µM NADPH. shares compounds with PfGluPho inh. diaphorase-coupled resazurin reduction, NADPH 10 uM. inhibition, % at 20 µM. 39% of 820 active;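 active = average inhibition reaching 50% or more with the compound at 20 µM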;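 note: resorufin red fluorescence formed as diaphorase reduces resazurin using NADPH; 0% = DMSO with enzyme and 100% = DMSO without enzyme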
Diaph ctr 30uM: diaphorase inhibitors and chemical oxidizers, confirmation, counter-screen for P. falciparum G6PD inhibitor project, biochemical, fluorescence intensity, 30 µM NADPH. inhibition, % at 20 µM. 29% of 820 active. Diaphorase/resazurin coupled assay, resorufin fluorescence. shares compounds with PfGluPho inh;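 active = inhibition averaging 50% or more, tested at 20 µM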;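 note: 0% = DMSO with enzyme and 100% = DMSO wells lacking diaphorase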
The depositor's hits bear a star; i = inactive; / = no result shown; + = active, no number.

SMILES | PfGluPho inh | Neddylation inh | KLK7 zymogen act | FAS TE block | PfGluPho conf | others
Cc1cccc(NC(=O)CSc2nnc(-c3ccco3)c(-c3ccco3)n2)c1C | 61* | i | / | 3 | 11
CN(C)CCNC(=O)c1cccc2ccc(-c3ccc(-c4ccccc4)cc3)nc12 | 95* | / | -21 | 28 | 15
Cc1cc(C)n2nc(CC#N)c(C#N)c2n1 | 7 | i | 0 | -6 | /
COc1cc(Cc2ccc(N)c(OC)c2)ccc1N | 14 | i | -1 | -11 | /
Cc1ccc(NC(=S)N(CCN(C)C)Cc2cccs2)c(C)c1 | 61* | i | 0 | -3 | 42
O=C(NCCN1C(=O)C2C3C=CC(C3)C2C1=O)c1cc(F)cc(F)c1 (stereo not given) | / | / | 0 | / | /
Cc1c(C2Nc3ccccc3NC3=C2C(=O)CC(C)(C)C3)cnn1C (stereo not given) | 13 | i | -46 | -14 | /
COc1cc(NC(C)CCCNC(C)C)c2ncccc2c1OC (stereo not given) | 37 | i | 7 | -7 | /
CC(=O)c1c(C)oc2c1C(=O)c1ccccc1C2=O | -39 | i | 0 | -4 | /
COc1cc(CN2CCN(CCCc3ccccc3)C(CCO)C2)cc(OC)c1O (stereo not given) | 61* | i | 0 | -1 | 57* | Diaphorase 10uM=7;Diaph ctr 30uM=1
CCNC(=O)C1(C)CCN1CCC(=O)c1ccc(Br)cc1 (stereo not given) | / | i | 1 | -10 | /
CC(C)(C)OC(=O)NCCCC[C@H](NC(=O)c1[nH]cnc1C(=O)Nc1ccc(Cl)cc1)C(=O)OC(C)(C)C | -5 | i | / | 76* | /
O=C(O)c1ccc(-c2ccc(/C=N/Nc3ccc([N+](=O)[O-])cc3)o2)cc1 | 71* | i | 0 | 2 | 36
Cc1nn(C(=O)c2cccnc2)c(C)c1Sc1ccc(Br)cc1 | 67* | i | / | 9 | 44
O=C(NC(=S)N1CCN(c2ccc(F)cc2)CC1)C12CC3CC(CC(C3)C1)C2 | -5 | i | 1 | 7 | /
CN(CC#Cc1ccccc1)C(N)=NC(=O)/C=C/c1cccc(C(F)(F)F)c1 | / | / | 0 | / | /
O=C(NCCc1ccc(F)cc1)c1ccc2c(c1)ncn2C1CCCCC1 | / | / | 0 | / | /
Cc1ccc(O)c(N=Cc2ccc(C)s2)c1 | 67* | i | 0 | -12 | 20
Fc1cccc(Cl)c1CNc1ccc(N2CCCC2)cc1 | 106* | i | 0 | 7 | 87* | Diaphorase 10uM=2;Diaph ctr 30uM=2
CCCCNc1c(-c2cccc(-c3cc(C(C)=O)cs3)c2)nc2ccc(C)cn12 | 67* | i | 0 | 18 | 13
Cc1cc(C)c2c(n1)sc1c(N3CCCCC3)ncnc12 | 70* | i | 0 | 10 | 0
CCCCCn1c(=O)c(F)cn(Cc2ccc(OC)c([N+](=O)[O-])c2)c1=O | 13 | i | 0 | 24 | /
CC(C)C[C@H]1COc2c(Cl)cccc2S(=O)(=O)N1 | / | / | 1 | / | /
Cc1cccc(CN2CCc3c([nH]c4ccccc34)C2)c1 | 6 | i | 4 | 2 | /
c1ccc(-c2nc3cc4ccccc4cc3[nH]2)nc1 | 89* | + | -1 | -4 | 37
SMILES | PfGluPho inh | Neddylation inh | KLK7 zymogen act | FAS TE block | PfGluPho conf | others
O=C(Nc1ccc(N2CCCC2)c(Cl)c1)c1ccc(Br)o1 | 59* | i | -2 | 6 | 4
Nc1cc(-c2ccncc2)c[nH]c1=O | 64* | i | -1 | -3 | 30
COC(=O)[C@H](CC(C)C)N(CCCc1cn(Cc2ccc(C)cc2)nn1)S(=O)(=O)c1ccc(F)cc1Br | / | / | 0 | / | /
CCSc1nnc(NC(=O)c2ccc3ccccc3n2)s1 | 71* | i | 0 | -2 | 43
CC(C)Cn1c([N+](=O)[O-])nc2c1c(=O)[nH]c(=O)n2C | 71* | i | 0 | -4 | 55* | Diaphorase 10uM=36;Diaph ctr 30uM=37
CCOC(=O)[C@@]12CCC3=C1N(CCC3)C(=O)[C@H](CC(=O)N1CCSCC1)C2 | / | / | 0 | / | /
CCCCNC(=O)C[C@@H]1C(=O)N(Cc2ccc(OC)cc2)/C2=C/CCCCC[C@@]21C(=O)OCC | / | / | 0 | / | /
Cc1cccn2c(=O)c3cc(C(=O)N4c5ccccc5CC4C)n(C)c3nc12 (stereo not given) | -24 | / | -1 | 2 | /
CCOc1ccccc1-c1ccc2nccn2c1 | / | i | -1 | -7 | /
COc1cccc(OC[C@@H](O)CN2CCC(C(O)(c3ccccc3)c3ccccc3)CC2)c1 | / | / | -1 | / | /
COc1cc(NCCCn2cnc3c(OCc4ccccc4)ncnc32)cc(OC)c1OC | 80* | i | 0 | -5 | 67* | Diaphorase 10uM=-14;Diaph ctr 30uM=-23
CCCN(CCC)Cc1cc(=O)oc2cc(C)cc(C)c12 | / | i | 1 | 20 | /
CC(O)(c1cccc(F)c1)c1nc(-c2ccc(S(C)(=O)=O)cc2)cs1 (stereo not given) | / | i | 0 | 8 | /
Cc1c(N=C2C=C(Br)C(=O)C(Br)=C2)c(=O)n(-c2ccccc2)n1C | 98* | i | 0 | 2 | 103* | Diaphorase 10uM=38;Diaph ctr 30uM=11
Cc1ccc(-c2nc3ccc([N+](=O)[O-])cc3[nH]2)cc1 | 99* | i | 0 | 20 | 38
CCN(CC)c1ccc(N=C2C(=O)Nc3ccccc32)cc1 | 68* | i | 1 | -4 | 15
O=C(c1ccco1)N1CCN(C(=S)Nc2cccc([N+](=O)[O-])c2)CC1 | -4 | i | 0 | 3 | /
C/C(=N\Nc1ccc(C)c(Cl)c1)c1cccnc1 | 96* | i | 0 | 10 | 37
COc1ccc(CN(CCN2CCOCC2)C(=O)c2cc(F)ccc2F)cc1OC | / | / | 0 | / | /
Nn1c(SCC(=O)NC2CCCCC2)nnc1-c1cc(-c2ccc(Cl)cc2)n[nH]1 | / | / | 0 | / | /
Cc1ccc(NC(=O)c2cc(C)n(-c3ccccc3)c2C)cc1 | 95* | i | 0 | 16 | 53* | Diaphorase 10uM=53*;Diaph ctr 30uM=34
COc1cccc(C(=O)/C=C2\Sc3ccccc3N2C)c1 | 82* | i | 2 | 5 | 41
